Assay [1] has as its target Estrogen receptor (Homo sapiens) (UniProt P03372). Briefly: qHTS assay for small molecule antagonists of estrogen receptor alpha signaling (AID 588513; active = well fitted curve in the direction sought with a large enough effect in the signal ratio, with a control signal flat, not every such curve was filed as active; the % refers to the signal ratio; note: % is set by controls: 0 for no effect and ±100 for the full control effect). In a few lines: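 Cells were plated at 5000/well and incubated 4 h at 37 C. Compounds were added as 1:2 dilution series, duplicates. 17-beta-estradiol (0.5nM final) was added for 18 h before CCF4 detection.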
The target is the same in assay [2]. Briefly: qHTS assay for small molecule agonists of estrogen receptor alpha signaling (AID 588514; calls by dose curve;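 note: 0% = vehicle only and 100% = reference agonist; nearly all actives have a fitted effect of over 70% in size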). The method, boiled down: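 ER-alpha-UAS-bla GripTite HEK 293 cells in medium with 2% charcoal/dextran-treated FBS were treated with compound titrations at 37 C for 18 hrs; beta-lactamase reporter read by CCF4 fluorescence after 2 hrs at RT.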
Assay [3] concerns the target Bile acid receptor (Homo sapiens) (UniProt Q96RI1). Briefly: qHTS assay for small molecule antagonists of farnesoid X receptor signaling (AID 588526; calls by dose curve; note: % is set by controls: 0 for no effect and ±100 for the full control effect). The method, boiled down:
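Concentration-response titrations were fitted to the Hill equation for half-maximal inhibition and maximal response, with data normalised to 50 uM chenodeoxycholic acid and DMSO control wells. Cells: FXR-UAS-bla HEK293T, dialyzed FBS.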

A short description of assay [4]: qHTS assay for small molecule antagonists of peroxisome proliferator-activated receptor delta signaling (AID 588535; active = well fitted inhibition curve with a large enough effect in the signal ratio, with a control signal flat, not every such curve was filed as active; the % refers to the signal ratio;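 for max response: cells co-treated with a PPAR-delta agonist as stimulator during compound exposure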). The note with it: HEK293T PPARd-UAS-bla, beta-lactamase FRET ratio, 18 h; 460 nm channel. In a few lines: (§1)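 GeneBLAzer PPAR-delta-UAS-bla HEK293T cells in medium with 2% charcoal/dextran FBS were preincubated 5 hrs at 37 C, then given compounds, incubated 18 hrs at 37 C, and read by CCF4 beta-lactamase fluorescence; IC50 from Hill fits.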

In assay [5] the target is Peroxisome proliferator-activated receptor delta (Homo sapiens) (UniProt Q03181). The assay is described as above. The method, boiled down: as §1
In assay [6] the target is Vitamin D3 receptor (Homo sapiens) (UniProt P11473). Briefly: qHTS assay for small molecule antagonists of vitamin D receptor signaling (AID 588541; calls by dose curve;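 note: receptor activated by calcitriol during compound treatment; series mostly up to about 77 µM; % is set by controls: 0 for no effect and ±100 for the full control effect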). In a few lines: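 VDR-UAS-bla HEK293T cells (2000/well, 2% charcoal-stripped FBS) were treated with titrated compounds plus 1-alpha,25-dihydroxyvitamin D3 (50 nM or 3 nM final) for 16 h at 37 C. CCF4 beta-lactamase fluorescence was read; Hill fits gave IC50.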

Assay [7] has the same target. Briefly: qHTS assay for small molecule agonists of vitamin D receptor signaling (AID 588543; calls by dose curve;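 note: 0% = DMSO basal and 100% = reference agonist control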). The method, boiled down: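 qHTS in agonist mode: compound titrations stimulate a VDR-driven β-lactamase reporter in HEK293T cells over 16 h at 37 °C. Response normalized to 50 nM 1α,25-dihydroxyvitamin D3 = 100%, DMSO = 0%; Hill fitting gives EC50 and maximal response.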
Assay [8] in a line: qHTS assay for small molecule agonists of retinoid X receptor alpha signaling (AID 588544; calls by dose curve;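 for activation: 0% = DMSO basal wells and 100% = reference agonist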). The note with it: HEK293T RXRa-UAS-bla, beta-lactamase reporter, 18 h; 530 nm emission.
The target in assay [9] is Retinoic acid receptor RXR-alpha (Homo sapiens) (UniProt P19793). The assay is described as above.
Assay [10] deals with Thyroid hormone receptor beta (Homo sapiens) (UniProt P10828). Briefly: qHTS assay for small molecule agonists of thyroid hormone receptor beta signaling (AID 588545; calls by dose curve). The method, boiled down:
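Agonist activity was read as beta-lactamase CCF4 fluorescence (405 ex, 460/530 em), scaled between DMSO (0%) and 10 nM T3 (100%), then Hill-fitted for EC50 and efficacy. HEK 293 TR-UAS-bla cells in 2% charcoal/dextran FBS medium were exposed 18 h at 37 C.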

Assay [11] in a line: qHTS assay for small molecule antagonists of retinoid X receptor alpha signaling (AID 588546; active = well fitted inhibition curve with a large enough effect in the signal ratio, with a control signal flat, not every such curve was filed as active; the % refers to the signal ratio;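 note: cells stimulated with 9-cis-retinoic acid as agonist; % is set by controls: 0 for no effect and ±100 for the full control effect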). The conditions noted are these: HEK293T RXRa-UAS-bla, beta-lactamase ratio, antagonist mode; measured here: W530 green channel, cytotoxicity proxy. The method, boiled down:
(§2)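 Beta-lactamase reporter inhibition, read as CCF4 fluorescence ratio (ex 405, em 460/530 nm) after 2 h at RT. HEK293T UAS-bla cells, 2500/well, were stimulated with 9-cis-RA at 500 or 100 nM final alongside test compound for 18 h at 37 C.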

Assay [12] addresses Retinoic acid receptor RXR-alpha (Homo sapiens) (UniProt P19793). The description is as above. The conditions noted are these: HEK293T RXRa-UAS-bla, beta-lactamase ratio, antagonist mode. In a few lines:
as §2

The target of assay [13] is Thyroid hormone receptor beta (Homo sapiens) (UniProt P10828). Briefly: qHTS assay for small molecule antagonists of thyroid hormone receptor beta signaling (AID 588547; active = well fitted inhibition curve with a large enough effect in the signal ratio, with a control signal flat, not every such curve was filed as active; the % refers to the signal ratio). The note with it: TR-UAS-bla HEK293, beta-lactamase ratio, antagonist mode, 18 h. In a few lines: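 TR-UAS-bla GripTite HEK293 cells in 2% charcoal/dextran FBS medium were preincubated 4 h at 37 C, given compound (0.59 nM to 92 uM) plus 0.4 nM T3 (final) for 18 h, then CCF4 for 2 h at RT; Hill fit gave IC50.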

A short description of assay [14]: qHTS assay for small molecule agonists of the antioxidant response element (ARE) signaling pathway (AID 651741; active = well fitted activation curve with a large enough effect in the signal ratio; the % refers to the signal ratio; note: % of control where 0% means no effect). The method, boiled down:
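ARE-bla HepG2 cells (beta-lactamase reporter under ARE control) were plated at 2,000 cells/well, preincubated 5 h at 37 C/5% CO2, then treated with DMSO-dissolved compounds for 16 h at 37 C; LiveBLAzer B/G FRET substrate added, fluorescence read after 2 h at room temperature.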

Assay [15] can be described thus: qHTS assay for small molecule activators of the p53 signaling pathway (AID 651743; active = well fitted activation curve with a large enough effect in the signal ratio, not every such curve was filed as active; the % refers to the signal ratio; note: series mostly up to about 92 µM; % of control where 0% means no effect). The conditions noted are these: HCT-116 p53RE-bla, beta-lactamase FRET ratio, 16 h; stronger effect = higher value. The method, boiled down: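 p53RE-bla HCT-116 cells with a stably integrated beta-lactamase reporter under p53 response elements were plated, rested 5 hours at 37 C/5% CO2, then exposed to compounds in DMSO for 16 hours at 37 C. LiveBLAzer B/G FRET substrate was read after 2 hours at room temperature.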

Assay [16] in a line: qHTS assay for small molecule activators of the nuclear factor-kappa B (NF-kB) signaling pathway (AID 651749; active = well fitted activation curve with a large enough effect in the signal ratio; the % refers to the signal ratio; note: series mostly up to about 77 µM; % of control where 0% means no effect). The note with it: NF-kB-bla ME-180 cells, beta-lactamase FRET ratio, 16 h; stronger effect = higher value. In a few lines: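 ME-180 cells stably carrying a beta-lactamase reporter under an NF-kB response element were exposed to compound or DMSO vehicle for 16 hr at 37C, 5% CO2. Pathway activation was read by FRET, since reporter expression disrupts FRET.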

A short description of assay [17]: qHTS assay for environmental chemicals that activate the Aryl hydrocarbon Receptor (AhR) signaling pathway (AID 651777). Note: % of control where 0% means no effect; nearly all actives have a fitted effect of over 15% in size. The conditions noted are these: 1A2-DRE human hepatoma cells, luciferase, 24 h; stronger effect = higher value. In a few lines: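 1A2-DRE human hepatoma reporter line; 1,200 cells/well; cmpd or DMSO 24 h, 37 C/5% CO2; One-Glo 30 min RT; luciferase lum.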

Assay [18] addresses Peroxisome proliferator-activated receptor alpha (Homo sapiens) (UniProt Q07869). Briefly: qHTS assay for small molecule agonists of the peroxisome proliferator-activated receptor alpha (PPARalpha) signaling pathway (AID 651778). Note: % of control where 0% means no effect. The note with it: PathHunter PPARalpha complementation, chemiluminescence, 6 h; stronger effect = higher value. In a few lines: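 Cells plated at 2,000/well and held overnight at 37 C, 5% CO2, then compound added by pin tool for 6 hr; after PathHunter detection reagent and 60 min at room temperature, chemiluminescence from enzyme complementation was read.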

A short description of assay [19]: qHTS assay for small molecule agonists of the antioxidant response element (ARE) signaling pathway measured by Nrf2-dependant transcriptional activity (AID 720636; active = well fitted curve in the direction sought with a large enough effect in the repeat runs; an effect the other way counts as inactive or inconclusive;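 note: HepG2 cells with an ARE-driven luciferase reporter; % of control where 0% means no effect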). In a few lines: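 Cells: ARE-luc HepG2 with Nrf2-responsive luciferase. Medium contained 1% dialyzed FBS. Compound exposure lasted 16 hr at 37 C and 5% CO2, followed by ONE-Glo luciferase detection.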

A short description of assay [20]: qHTS assay for cell viability of HEK293 cells (AID 743288). Note: potency is the fitted concentration of half-maximal effect; nearly all actives have a fitted effect of over 50% in size. The conditions noted are these: ATP luminescence (CellTiter-Glo), 18 h; max response: stronger effect = lower value. In a few lines:
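The Tox21 protocol used parental HEK293 cells treated for 18 h at 37 C with compounds delivered by pintool; ATP-coupled luminescence after 30 min at room temperature gave viability.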

A short description of assay [21]: qHTS assay for cell viability of the p53RE-bla HCT-116 cell line (AID 743292). Note: potency is the fitted concentration of half-maximal effect; nearly all actives have a fitted effect of over 55% in size. The method, boiled down: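 HCT-116 p53RE-bla cells seeded 4,000/well; 5 h at 37 C; compound (DMSO) added; 16 h at 37 C; CellTiter-Glo added, 30 min RT; luminescence read.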
Assay [22] has as its target Furin (Homo sapiens) (UniProt P09958). Briefly: Furin counterscreen qHTS for Zika virus inhibitors (AID 1347149). Note: nearly all actives have a fitted effect of over 70% in size. Note: potency is the fitted concentration of half-maximal effect. The method, boiled down:
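Fluorogenic cleavage of BOC-RVRR-AMC (2 microM final, Km ~15 µM) was monitored (ex 340, em 450 nm) at 37C after 15 min RT preincubation of 5 nM furin with compounds in HEPES pH 7.0 buffer with CaCl2 and Triton X-100. Percent inhibition was fitted to a 4-parameter Hill curve.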

Assay [23] in a line: Confirmatory screen GU Rhodamine qHTS for Zika virus inhibitors qHTS (AID 1347157). Note: nearly all actives have a fitted effect of over 70% in size. Note: potency is the fitted concentration of half-maximal effect. In a few lines:
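Percent inhibition derives from the 15-min fluorescence change (ex 480, em 540 nm), normalized to no-enzyme and no-inhibitor wells. Reactions contained 25 nM NS2B-NS3 complex and 1.5 microM substrate in 10 mM Tris-HCl pH 8.0.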

The nature of assay [24]: ZIKV-mCherry secondary qHTS for Zika virus inhibitors (AID 1347158). Note: top concentration of the series differs between compounds. In a few lines: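 Vero cells, 5,000/well, plated overnight at 37 °C, then compound added and infected with recombinant ZIKV-mCherry at MOI 1 for 48-72 h. PFA-fixed, Hoechst nuclear stain, high-content imaging; cells with mCherry intensity above 450 RFU scored infected, reported as percent infection.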

The nature of assay [25]: Confirmatory screen NINDS Rhodamine qHTS for Zika virus inhibitors (AID 1347161). Note: potency is the fitted concentration of half-maximal effect; nearly all actives have a fitted effect of over 60% in size. The method, boiled down:
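Rhodamine110-peptide cleavage (1.5 µM substrate) by 25 nM linked NS2B-NS3 enzyme at pH 8.0 (Tris, Tween 20), after 15 min RT preincubation with compounds; 15-min fluorescence change normalized to controls and Hill-fitted.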

The test system of assay [26] is Zika virus NS2B-NS3 protease (linked). Briefly: 384 well plate NINDS AMC confirmatory qHTS for Zika virus inhibitors (AID 1347163). Note: potency is the fitted concentration of half-maximal effect; nearly all actives have a fitted effect of over 50% in size. In a few lines: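 Linked protease 5/30/60 nM final; cpds up to 1 mM final, ~15 min preinc. Substrate Ac-VKTGKR-AMC 30 microM final. RT, dark, 25 min; FI ex 355/em 460; normalized to no-enzyme/no-inhibitor ctrls.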
In assay [27] the test system is Zika virus NS2B-NS3 protease (linked construct). Briefly: 384 well plate NINDS Rhodamine confirmatory qHTS for Zika virus inhibitors (AID 1347164). Note: potency is the fitted concentration of half-maximal effect; nearly all actives have a fitted effect of over 65% in size. The method, boiled down:
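Compounds are incubated about 15 minutes with linked protease (5, 30 or 60 nM final). Rhodamine 110-tagged Ac-LKRR substrate (10 microM final) is added and fluorescence measured after 25 minutes.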

Assay [28] deals with Nuclear receptor subfamily 1 group I member 2 (Rattus norvegicus) (UniProt Q9R1A7). Briefly: qHTS assay for small molecule activators of the rat pregnane X receptor (rPXR) signaling pathway (AID 651751; call rule not given here; note: 0% is about no effect). The note with it: rPXR reporter cells, luciferase (One-Glo), 24 h.
Assay [29] is described as follows: qHTS assay for small molecule activators of the human pregnane X receptor (PXR) signaling pathway (AID 720659; call rule not given here; note: 0% is about no effect).
Assay [30] has as its system Zika virus NS2B-NS3 protease (linked construct). Briefly: Confirmatory screen NINDS AMC qHTS for Zika virus inhibitors (AID 1347152).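 Note: AMC fluorescence gain from cleaved Bz-Nle-KRR-AMC substrate over 15 min; top concentration of the series differs between compounds; 0% = no-inhibitor control and -100% = no-enzyme control; nearly all actives have a fitted effect of over 70% in size.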 In a few lines: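 In this dose-response qHTS, AMC release from 10 microM Bz-Nle-KRR-AMC by 1 nM linked protease is measured over 15 minutes (about 20% conversion) at pH 8.0. Percent inhibition is fitted to a 4-parameter Hill curve.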
Assay [31] relates to Zika virus NS2B-NS3 protease (unlinked complex). Briefly: Confirmatory screen GU AMC qHTS for Zika virus inhibitors (AID 1347153). In a few lines: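 Noncovalent NS2B hydrophilic domain/NS3 protease complex (25 nM) in 10 mM Tris-HCl pH 8.0, 0.01% Tween 20 was preincubated 15 min at room temperature with compounds. Then 10 µM AMC substrate (Km 18.3 µM) was added; fluorescence was read over 15 min and fitted to a 4-parameter Hill equation.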

The nature of assay [32]: Tertiary RLuc qRT-PCR qHTS assay for Zika virus inhibitors (AID 1347169). Note: top concentration of the series differs between compounds; % is set by controls: 0 for no effect and ±100 for the full control effect; nearly all actives have a fitted effect of over 55% in size. The method, boiled down:
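Orthogonal cell-based infection assay using recombinant ZIKV-RLuc (Cambodian) in Vero cells; compound added prior to virus at MOI 1-2. Incubation lasts 48-72 hrs at 37 degrees C before live-cell Renilla substrate is added and luminescence measured.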

Results filed as inconclusive are left out. Activity calls are given as the source filed them. Unless noted, calls come from the whole dose curve; as a rule, active = well fitted curve in the direction sought with a large enough effect; inconclusive = small, poorly fitted or top-dose-only effect, or another doubt; inactive = no such curve, though single readings can be large; an effect the other way counts as inactive or inconclusive.

Furin (Homo sapiens), sequence (P09958 whole entry, looked up): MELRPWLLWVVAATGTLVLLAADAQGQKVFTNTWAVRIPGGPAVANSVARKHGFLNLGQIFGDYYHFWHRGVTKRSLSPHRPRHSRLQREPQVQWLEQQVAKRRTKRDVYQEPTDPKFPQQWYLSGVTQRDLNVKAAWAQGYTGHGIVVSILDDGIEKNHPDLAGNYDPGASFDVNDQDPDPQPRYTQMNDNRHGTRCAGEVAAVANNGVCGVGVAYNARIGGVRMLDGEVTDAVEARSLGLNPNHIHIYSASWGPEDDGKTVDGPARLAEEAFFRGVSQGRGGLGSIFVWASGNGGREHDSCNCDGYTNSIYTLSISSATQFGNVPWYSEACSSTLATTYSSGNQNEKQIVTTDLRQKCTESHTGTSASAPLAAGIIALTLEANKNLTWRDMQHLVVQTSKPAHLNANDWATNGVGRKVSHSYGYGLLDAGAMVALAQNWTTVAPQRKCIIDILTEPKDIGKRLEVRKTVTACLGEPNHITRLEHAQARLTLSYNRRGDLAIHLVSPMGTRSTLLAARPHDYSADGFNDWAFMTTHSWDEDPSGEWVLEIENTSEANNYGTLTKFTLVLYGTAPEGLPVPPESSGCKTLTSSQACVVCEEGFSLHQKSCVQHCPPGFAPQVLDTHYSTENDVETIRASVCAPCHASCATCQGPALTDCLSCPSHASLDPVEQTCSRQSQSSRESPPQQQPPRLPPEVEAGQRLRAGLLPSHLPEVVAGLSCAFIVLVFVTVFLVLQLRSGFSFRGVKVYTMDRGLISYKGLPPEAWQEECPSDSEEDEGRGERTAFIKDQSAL
Retinoic acid receptor RXR-alpha (Homo sapiens), sequence (P19793 whole entry, looked up): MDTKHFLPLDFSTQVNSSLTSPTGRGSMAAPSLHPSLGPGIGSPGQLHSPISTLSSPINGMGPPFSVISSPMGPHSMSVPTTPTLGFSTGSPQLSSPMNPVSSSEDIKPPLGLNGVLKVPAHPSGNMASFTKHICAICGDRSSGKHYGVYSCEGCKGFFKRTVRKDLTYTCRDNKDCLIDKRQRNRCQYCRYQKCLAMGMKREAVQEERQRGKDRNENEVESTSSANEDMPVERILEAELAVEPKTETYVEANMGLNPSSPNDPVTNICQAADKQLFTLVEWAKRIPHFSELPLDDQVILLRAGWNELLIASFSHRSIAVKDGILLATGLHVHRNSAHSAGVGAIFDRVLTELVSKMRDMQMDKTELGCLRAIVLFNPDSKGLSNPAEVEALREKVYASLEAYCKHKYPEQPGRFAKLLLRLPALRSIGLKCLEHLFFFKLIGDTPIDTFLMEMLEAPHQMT
Vitamin D3 receptor (Homo sapiens), sequence (P11473 whole entry, looked up): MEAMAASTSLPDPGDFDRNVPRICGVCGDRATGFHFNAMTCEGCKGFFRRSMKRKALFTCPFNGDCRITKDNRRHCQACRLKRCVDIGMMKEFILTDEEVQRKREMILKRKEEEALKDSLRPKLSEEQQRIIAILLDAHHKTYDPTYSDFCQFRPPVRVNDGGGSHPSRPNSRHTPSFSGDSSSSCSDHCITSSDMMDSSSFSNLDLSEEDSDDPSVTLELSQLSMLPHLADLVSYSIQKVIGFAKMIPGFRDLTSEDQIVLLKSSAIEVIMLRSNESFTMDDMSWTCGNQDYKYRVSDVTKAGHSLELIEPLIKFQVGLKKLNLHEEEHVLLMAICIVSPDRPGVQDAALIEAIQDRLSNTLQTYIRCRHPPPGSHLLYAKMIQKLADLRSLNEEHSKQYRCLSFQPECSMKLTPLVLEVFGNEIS
Estrogen receptor (Homo sapiens), sequence (P03372 whole entry, looked up): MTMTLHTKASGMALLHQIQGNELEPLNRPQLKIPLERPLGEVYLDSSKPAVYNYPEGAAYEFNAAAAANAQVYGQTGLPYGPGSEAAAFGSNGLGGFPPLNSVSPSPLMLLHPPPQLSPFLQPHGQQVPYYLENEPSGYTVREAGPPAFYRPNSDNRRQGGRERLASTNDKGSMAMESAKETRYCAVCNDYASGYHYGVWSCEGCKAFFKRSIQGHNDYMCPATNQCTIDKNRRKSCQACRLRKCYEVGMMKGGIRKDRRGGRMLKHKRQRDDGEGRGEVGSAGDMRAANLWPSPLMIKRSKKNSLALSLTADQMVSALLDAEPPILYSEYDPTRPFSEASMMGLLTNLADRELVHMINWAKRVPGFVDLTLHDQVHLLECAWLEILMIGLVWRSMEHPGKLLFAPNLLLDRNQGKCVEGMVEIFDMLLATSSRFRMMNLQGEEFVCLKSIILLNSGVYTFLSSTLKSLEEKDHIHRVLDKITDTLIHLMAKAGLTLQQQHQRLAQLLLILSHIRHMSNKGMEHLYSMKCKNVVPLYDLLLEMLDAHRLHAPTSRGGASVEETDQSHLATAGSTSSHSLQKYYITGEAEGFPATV
Thyroid hormone receptor beta (Homo sapiens), sequence (P10828 whole entry, looked up): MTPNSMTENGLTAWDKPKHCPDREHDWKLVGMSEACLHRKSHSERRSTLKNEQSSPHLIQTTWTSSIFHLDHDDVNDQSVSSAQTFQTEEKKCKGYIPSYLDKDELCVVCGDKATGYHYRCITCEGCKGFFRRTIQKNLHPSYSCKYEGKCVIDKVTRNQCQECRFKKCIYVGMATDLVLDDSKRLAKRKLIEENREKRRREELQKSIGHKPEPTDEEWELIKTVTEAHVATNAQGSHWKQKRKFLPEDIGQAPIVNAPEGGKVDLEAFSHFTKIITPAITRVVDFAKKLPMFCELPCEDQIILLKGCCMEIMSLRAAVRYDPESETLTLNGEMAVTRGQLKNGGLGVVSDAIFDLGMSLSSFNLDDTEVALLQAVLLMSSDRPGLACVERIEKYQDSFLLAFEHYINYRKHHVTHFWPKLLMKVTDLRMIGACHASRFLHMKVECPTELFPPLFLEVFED
Peroxisome proliferator-activated receptor alpha (Homo sapiens), sequence (Q07869 whole entry, looked up): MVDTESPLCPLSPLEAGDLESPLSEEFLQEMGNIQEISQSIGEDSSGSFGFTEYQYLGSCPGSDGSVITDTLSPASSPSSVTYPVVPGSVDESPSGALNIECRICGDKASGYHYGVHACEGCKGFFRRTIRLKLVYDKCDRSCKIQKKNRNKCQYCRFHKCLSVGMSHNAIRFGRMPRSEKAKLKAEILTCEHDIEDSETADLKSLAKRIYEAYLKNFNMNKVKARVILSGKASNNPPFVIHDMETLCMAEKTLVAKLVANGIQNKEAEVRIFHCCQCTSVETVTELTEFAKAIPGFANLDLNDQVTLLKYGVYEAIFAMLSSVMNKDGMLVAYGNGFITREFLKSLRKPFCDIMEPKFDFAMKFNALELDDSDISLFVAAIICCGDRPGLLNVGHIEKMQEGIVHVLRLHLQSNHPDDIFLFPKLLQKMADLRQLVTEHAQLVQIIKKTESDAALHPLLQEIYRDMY
Bile acid receptor (Homo sapiens), sequence (Q96RI1 whole entry, looked up): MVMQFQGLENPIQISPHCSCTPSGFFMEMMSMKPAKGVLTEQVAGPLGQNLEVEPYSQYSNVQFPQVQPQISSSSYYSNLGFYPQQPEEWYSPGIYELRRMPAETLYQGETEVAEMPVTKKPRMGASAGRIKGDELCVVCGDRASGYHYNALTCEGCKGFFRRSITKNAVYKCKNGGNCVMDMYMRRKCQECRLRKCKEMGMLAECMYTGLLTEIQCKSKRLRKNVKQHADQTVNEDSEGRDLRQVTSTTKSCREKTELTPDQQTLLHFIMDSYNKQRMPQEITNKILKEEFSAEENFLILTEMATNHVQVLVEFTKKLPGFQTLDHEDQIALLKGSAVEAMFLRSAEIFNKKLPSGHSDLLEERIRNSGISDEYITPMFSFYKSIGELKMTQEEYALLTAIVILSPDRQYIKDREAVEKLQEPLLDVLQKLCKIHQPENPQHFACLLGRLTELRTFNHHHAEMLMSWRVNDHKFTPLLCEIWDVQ
Peroxisome proliferator-activated receptor delta (Homo sapiens), sequence (Q03181 whole entry, looked up): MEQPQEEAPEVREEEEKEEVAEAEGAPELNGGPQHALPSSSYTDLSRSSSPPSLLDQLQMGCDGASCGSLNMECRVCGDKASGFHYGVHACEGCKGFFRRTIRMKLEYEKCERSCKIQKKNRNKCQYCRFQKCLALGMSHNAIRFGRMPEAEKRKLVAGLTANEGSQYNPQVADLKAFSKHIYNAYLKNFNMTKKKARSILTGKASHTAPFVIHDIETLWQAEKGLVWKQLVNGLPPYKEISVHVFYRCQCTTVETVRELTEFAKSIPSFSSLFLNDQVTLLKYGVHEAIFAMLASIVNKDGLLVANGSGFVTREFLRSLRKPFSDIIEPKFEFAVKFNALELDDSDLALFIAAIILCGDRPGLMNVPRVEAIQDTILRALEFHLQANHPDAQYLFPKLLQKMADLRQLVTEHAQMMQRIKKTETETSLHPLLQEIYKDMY
Nuclear receptor subfamily 1 group I member 2 (Rattus norvegicus), sequence (Q9R1A7 whole entry, looked up): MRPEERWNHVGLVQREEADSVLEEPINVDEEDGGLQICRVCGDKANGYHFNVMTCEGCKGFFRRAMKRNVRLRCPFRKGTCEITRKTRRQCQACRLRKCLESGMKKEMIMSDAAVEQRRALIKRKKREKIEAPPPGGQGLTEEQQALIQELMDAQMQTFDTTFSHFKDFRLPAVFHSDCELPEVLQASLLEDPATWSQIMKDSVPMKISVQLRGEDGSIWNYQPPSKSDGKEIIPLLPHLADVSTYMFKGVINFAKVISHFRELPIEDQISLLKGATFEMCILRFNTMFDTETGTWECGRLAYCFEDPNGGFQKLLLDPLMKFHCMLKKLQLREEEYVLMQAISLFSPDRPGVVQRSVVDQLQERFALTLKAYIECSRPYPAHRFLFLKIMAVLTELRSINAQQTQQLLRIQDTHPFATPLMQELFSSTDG

Regarding `CCN(Cc1cccc(S(=O)(=O)O)c1)c1ccc(C(=C2C=CC(=[N+](CC)Cc3cccc(S(=O)(=O)O)c3)C=C2)c2ccccc2S(=O)(=O)[O-])cc1`, the Potency entry in [1], in assay [6], in assay [14], in [22] and in assay [24] was “inactive” each time. Besides, the molecule was called inactive in assay [2], in assay [3], in [5], in assay [7], in [9] and in assay [10]. Moreover, the molecule was called inactive in [19] and in [29]. Further, the max response in assay [4] was -15.8%; in assay [8], -7.12%; in [11], -12.5%; in [12] it was 8.56% (inactive); in assay [18], -9.68% (inactive); in assay [28], -11% (inactive). Further, the activity change % (negative = inhibition) in [13] is -4.53% (inactive). In addition, the activation was 1.38% (inactive) in assay [15], 1.84% (inactive) in assay [16] and -6.97% (inactive) in assay [17]. The Potency in [20] is 35.5 µM (active); in assay [21], 31.6 µM (active); in assay [23], 3.55 µM (active); in assay [25], 3.55 µM (active); in [26], 200 µM (active); in assay [27], 14.1 µM (active).
Consider `COC(=O)[C@H](Cc1ccc(OC)cc1)NC(=O)[C@H]1CN(S(=O)(=O)c2ccccc2)CCN1S(=O)(=O)c1ccccc1`, for which the Potency result in assay [22], in assay [30], in assay [31] and in assay [32] was “inactive” throughout.
Consider `CCOC(=O)c1c(-c2ccccc2)oc2ccc(NS(=O)(=O)c3ccc(C(C)C)cc3)cc12`, for which the Potency in assay [22] is 46.9 µM (active). The Potency result in assay [23] was “inactive”.

(Values after PubChem BioAssay (NCATS).)
